This passage reports Inhibition results from ChEMBL document CHEMBL1157539, “Thousands of chemical starting points for antimalarial lead identification” (Nature, 2010).

Each structure is given as a SMILES string.

The Inhibition is the change of the read-out against control, counted positive when it falls. High values mean a response far below the control, low ones a response near the control.

The assay concerns Plasmodium falciparum. Description: GSK_TCMDC: Inhibition of Plasmodium falciparum Dd2 in whole red blood cells, using parasite LDH activity as an index of growth. Test compounds present at 2uM. The class given is functional.
As to `CCCC(CNCc1cccc(I)c1)CNc1cc(=O)c2ccccc2[nH]1` (stereo not given), the Inhibition is listed as 96%.
Consider `CC1(C)N=C(NC(=O)c2cc([N+](=O)[O-])cc([N+](=O)[O-])c2)N=C(N)N1OCc1cccc2ccccc12`, for which the Inhibition worked out at 20%.
Compound `Cc1nc(N)nc(N)c1-c1ccc(Cl)c(Cl)c1` [METOPRINE] showed an Inhibition of 0%.
`COc1cc(C(=O)NC2CCN(Cc3ccccc3)CC2)ccc1-c1cc2cc(Cl)c(Cl)cc2[nH]1.O=C(O)C(F)(F)F`: the Inhibition is listed as 100%.
Compound `O=C(Nc1ccc(-c2ccc(-c3nc4ccccc4[nH]3)s2)cc1)Nc1ccsc1` displayed an Inhibition of 54%.
`O=C(NCc1ccc(C(=O)NC2CCCCC2)cc1)c1ccc(O)c(-c2ccc(Cl)c(Cl)c2)c1` returned an Inhibition of 0%.
In turn, `O=C(Nc1cccnc1)c1cc(-c2cc(Cl)ccc2O)n[nH]1` had an Inhibition of 85%.
To `CCNc1cc(C(=O)N[C@@H](Cc2ccccc2)[C@H](O)CNC(C)(C)CCCC(C)C)cc(N2CCCC2=O)c1.O=CO` belongs 81%; to `C[C@H](NC(=O)C1CCCC1)C(=O)Nc1ccc(-c2ccc(-c3nc4cc(C(F)(F)F)ccc4[nH]3)cc2)cc1`, 70%.
As to `COc1ccc(-n2c(=O)c3c(n4c(SC(C)C)nnc24)-c2ccccc2CC32CCCCC2)cc1`, the Inhibition is 15%.
The value for `CCNc1cc(C(=O)N[C@@H](Cc2ccccc2)[C@H](O)CNC(C)(C)Cc2ccccc2)cc(N2CCCC2=O)c1.O=CO` was 78%.
To `O=[N+]([O-])c1cccc(/C=N/Nc2ccnc3cc(F)ccc23)c1` belongs 100%.
To `CCCNCc1ccc(-c2ccc(CN(CC3CCCO3)C(=O)C3CC(=O)c4ccccc43)cc2)nc1.O=C(O)C(F)(F)F` (stereo not given) belongs 65%; to `O=C(NC1CC1)c1ccc(N2CCC(Cc3ccccc3)CC2)nc1.O=C(O)C(F)(F)F`, 92%.
`CCCCNc1c(C(=O)OCC)c(C)nc2c1[nH]c1ccccc12`: the Inhibition was determined as 58%.
The value for `Cc1ccc(-n2c(C)nc3c(Nc4ccc(-c5ccncc5)cc4)ncnc32)c(C)c1` was 99%; that for `CCNc1cc(C(=O)N[C@@H](Cc2ccccc2)[C@H](O)CNC(C)(C)CC(C)(C)C)c(F)c(N2CCCCS2(=O)=O)c1` was 63%.
`COc1ccccc1-c1cccc(CNC2CCN(CC3Cn4c(=O)ccc5ccc(F)c3c54)CC2)c1.O=C(O)C(F)(F)F` (stereo not given): the Inhibition is 0%.
Compound `Cc1nc(NCCCn2ccnc2)cc(-c2cncc(-c3ccc(OC(F)(F)F)cc3)c2)n1` returned an Inhibition of 11%.
To `CN1CC[C@@H](Oc2cc(CNC(=O)c3ccc(-c4ccc(Cl)cc4)s3)ccc2C(F)(F)F)C1.Cl` belongs 64%; to `CCOc1cc(C)ccc1C1CCN(CCN2CCC(CNC(=O)c3ccc(-c4ccc(C(F)(F)F)cc4)cc3)CC2)CC1`, 89%.
The value for `COc1ccc(CNCCCCCCNCCc2ccc(Cl)cc2)cc1OC.Cl` was 0%; that for `COc1ccc(C2CC(c3cccs3)=NN2C(=O)CNc2cccc(C#N)c2)cc1OC` (stereo not given) was 35%; that for `Cl.c1cc2c3c(cccc3c1)NC(CCCCCCCCC1=Nc3cccc4cccc(c34)N1)=N2` was 6%.
To `S=C(NCCN1CCOCC1)Nc1ccccc1` belongs 1%.
`CCN(CCN(C)C)Cc1ccc(-c2ccc(NS(=O)(=O)c3cccc(Cl)c3)cc2)cc1.O=C(O)C(F)(F)F` yielded an Inhibition of 40%.
The value for `O=[N+]([O-])c1ccc(Nc2nc(N/N=C/c3ccc(-c4ccc([N+](=O)[O-])cc4)o3)nc(Nc3ccccc3)n2)cc1` was 74%; that for `COc1cccc(NC(=O)[C@H](C)n2c(=O)[nH]c3ccccc3c2=O)c1` was 92%.
The value for `Cc1cccc2nc(-c3cccc(-c4cccc(NC(=O)c5c[nH]cn5)c4)c3)[nH]c12` was 91%.
For `CC(C)COc1ccc(Cl)cc1Cc1ccc(-c2nc3c(F)cccc3[nH]2)o1`, the Inhibition is 47%.
In the case of `CCc1cccc2c(C#N)cn(CC(=O)Nc3ccc(OC)cc3)c12`, the Inhibition is 76%.
In the case of `O=C(/C=C/c1ccc(Cl)c(Cl)c1)NCCCCN1CCCN(C(=O)Nc2ccc(Cl)c(Cl)c2)CC1`, the Inhibition stood at 1%.
`COc1cccc2c(N/N=C/c3ccccc3[N+](=O)[O-])ccnc12` gave an Inhibition of 43%.
As for `NC1CCN(Cc2ccc(-c3cccc(-c4nc5cc(F)ccc5[nH]4)c3)cc2)C1.O=C(O)C(F)(F)F` (stereo not given), the Inhibition turned out to be 16%.
In turn, `CCOC(=O)c1ccc(NC(=O)N[C@@H](Cc2ccc(O)cc2)C(=O)NC2CCN(Cc3ccc4c(c3)OCO4)CC2)cc1.O=C(O)C(F)(F)F` displayed an Inhibition of 24%.
Compound `CS(=O)(=O)c1ccc(CCNCc2ccc(-c3ccc(CN(C(=O)C4CC(=O)c5ccccc54)C4Cc5ccccc5C4)cc3)nc2)cc1.O=C(O)C(F)(F)F` (stereo not given) gave an Inhibition of 21%.
The value for `COc1ccc(NC(=O)NC2CCN(CCCCCNC(=O)/C=C/c3ccc(Cl)c(Cl)c3)CC2)cc1` was 1%; that for `COc1ccc2nc(-c3ccccc3)cc(NCCCNc3cc(-c4ccccc4)nc4ccc(OC)cc34)c2c1.Cl` was 99%.
The value for `CCN(CC)CCNc1ccnc2[nH]c3ccc(C)cc3c12` was 81%; that for `COCCn1c(SC(C)C(=O)Nc2cc(C(F)(F)F)ccc2Cl)nc2ccccc2c1=O` (stereo not given) was 95%.
